What all share (experiment): log2 fold change, soluble protein after heating vs DMSO (PISA); higher = thermal stabilisation; K562 lysate, 10 uM; active = over 0.2 and 3.5 SD of the protein, either way, in both replicates (recomputed)
Compound in experiment [1]: CC(C)(C)Cn1c(N)nc2ccc(-c3[nH]c(C(C)(C)C)nc3-c3ccc(F)cc3)nc21 [ralimetinib]
The gist of the method:
(§1)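 Soluble protein was defined as the supernatant remaining after 21,000xg for 90 min, following pooling of heated aliquots and adjustment to 0.5% NP-40 at 4°C. Before that, crude K562 extract at 1 mg/mL protein in PBS pH 7.4 with 1 mM MgCl2 was treated with 10 μM compound for 30 min and heated for 3 min across 48°C-58°C. Quantification used TMTpro 16plex LC-MS/MS with channel sums equalised, and values are log-two fold changes in thermal stability relative to solvent controls from duplicates.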

Compound in experiment [2]: CC(C)(O)CC(=O)NCCn1ccc2ncnc(Nc3ccc(Oc4cccc(C(F)(F)F)c4)c(Cl)c3)c21
The gist of the method: as §1

Compound in experiment [3]: CC1=C(C(CC(=O)N1)C2=CC=C(C=C2)C(F)(F)F)C(=O)NC3=C(C=C4C(=C3)C=NN4)F
A digest of the protocol: as §1

Compound in experiment [4]: CC1=C(C=C(C=C1)NC(=O)C2=CC(=CC=C2)N(C)C)NC(=O)C3=CC=C(C=C3)O
The gist of the method:
as §1

Compound in experiment [5]: CCn1c(C(=O)N(C2CC2)C2CC2)cc2c3c(ncn3C)c(Nc3cc(C)n(C)n3)nc21
A digest of the protocol: as §1

Compound in experiment [6]: CCn1cc(-c2ccnc3[nH]c(-c4cccc(CN(C)C)c4)cc23)c(-c2ccc(NC(=O)N(C)C)cc2)n1
The gist of the method:
as §1

Compound in experiment [7]: CN1CCC(CNc2ccc3ncc(-c4cccc(OC(F)(F)F)c4)n3n2)CC1
The gist of the method: as §1

Compound in experiment [8]: C=CC(=O)N1CCC[C@@H](n2nc(-c3ccc(Oc4ccccc4)cc3)c3c(N)ncnc32)C1 [ibrutinib]
The gist of the method: as §1

Compound in experiment [9]: CC(=O)c1cnc2ccc(-c3cc(Cl)c(O)c(Cl)c3)nc2c1N[C@H]1CC[C@H](CN(C)C)CC1
A digest of the protocol:
as §1

Compound in experiment [10]: CC1=C(C2=C(C=C1)C(=O)C3=CC=CC=C3N2CCCN)C
A digest of the protocol: as §1

Compound in experiment [11]: CC1=C(C=C(C=C1)NC(=O)C2=CC(=CC=C2)C(C)(C)C#N)NC3=CC4=C(C=C3)N=CN(C4=O)C
A digest of the protocol:
as §1

Compound in experiment [12]: CC1=CC=C(C=C1)SC2=C3C=C(SC3=CN=C2)C(=O)N
A digest of the protocol:
as §1

Compound in experiment [13]: CCCS(=O)(=O)Nc1ccc(F)c(C(=O)c2c[nH]c3ncc(-c4ccc(Cl)cc4)cc23)c1F [vemurafenib]
The gist of the method:
as §1

Compound in experiment [14]: CCCS(=O)(=O)Nc1ccc(F)c(C(=O)c2c[nH]c3ncc(Cl)cc23)c1F
The gist of the method:
as §1

Compound in experiment [15]: CCN(CCCOc1ccc2c(Nc3cc(CC(=O)Nc4cccc(F)c4)[nH]n3)ncnc2c1)CCOP(=O)(O)O [barasertib]
The gist of the method:
as §1

Compound in experiment [16]: CC[C@@H]1C(=O)N(C)c2cnc(Nc3ccc(C(=O)NC4CCN(C)CC4)cc3OC)nc2N1C1CCCC1
The gist of the method:
as §1

Compound in experiment [17]: CC[C@@H]1C(=O)N(C)c2cnc(Nc3ccc(C(=O)N[C@H]4CC[C@H](N5CCN(CC6CC6)CC5)CC4)cc3OC)nc2N1C(C)C [volasertib]
A digest of the protocol:
as §1

Compound in experiment [18]: CN1CCN(CCOc2cc(OC3CCOCC3)c3c(Nc4c(Cl)ccc5c4OCO5)ncnc3c2)CC1 [saracatinib]
A digest of the protocol: as §1

Compound in experiment [19]: CN1CCN(c2nc(C3=C(c4c[nH]c5ccccc45)C(=O)NC3=O)c3ccccc3n2)CC1 [sotrastaurin]
The gist of the method: as §1

Compound in experiment [20]: CC(C)C1=C2N=C(C=C(N2N=C1)NCC3=CC=CC=C3)NCCCCCCN
The gist of the method:
as §1

Targets with a hit are over-represented here; the source holds about 8,800 in all. About 0.5% of all pairs of compound and target were hits. Values without a mark were called inactive.

UniProt P14621, sequence (P14621 whole entry, looked up): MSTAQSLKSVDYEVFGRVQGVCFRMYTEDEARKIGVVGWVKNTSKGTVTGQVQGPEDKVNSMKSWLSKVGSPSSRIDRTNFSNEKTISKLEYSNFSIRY
UniProt Q7L211, sequence (Q7L211 whole entry, looked up): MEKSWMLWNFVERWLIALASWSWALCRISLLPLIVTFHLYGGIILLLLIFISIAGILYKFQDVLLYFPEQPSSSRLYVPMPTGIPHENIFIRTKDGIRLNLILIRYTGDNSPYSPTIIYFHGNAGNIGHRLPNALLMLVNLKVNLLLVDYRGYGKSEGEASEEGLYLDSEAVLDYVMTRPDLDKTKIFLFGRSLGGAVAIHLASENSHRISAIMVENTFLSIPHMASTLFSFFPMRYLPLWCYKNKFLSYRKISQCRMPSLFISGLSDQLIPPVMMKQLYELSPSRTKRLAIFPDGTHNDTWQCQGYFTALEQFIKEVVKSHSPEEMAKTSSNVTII

In the case of ACAT1, A0A5F9ZHJ0, the log2 fold change was 0.034 in [1]; -0.129 in experiment [2]; -0.106 in experiment [3]; 0.013 in [4]; -0.131 in [5]; -0.006 in [6]. The log2 fold change in experiment [7] was 0.081.

Consider ABHD13 (UniProt Q7L211), for which the log2 fold change in experiment [8] is 0.041; in experiment [9] it was -0.017; in experiment [3] it was -0.028; in experiment [10], 0.196; in experiment [11], 0.03; in experiment [12] it was 0.003. Moreover, the log2 fold change in experiment [13] is 0.069; in experiment [14], -0.016; in experiment [15], 0.102; in [16], -0.107; in experiment [17] it was 0.06; in experiment [6] it was -0.543 (active). For the same target, the values for the log2 fold change in [7], in [18] and in experiment [19] were 0.077, 0.179 and -0.031, respectively.

For ACYP2 (UniProt P14621), the log2 fold change in experiment [8] was 0.086; in experiment [9] it was 0.004; in experiment [1] it was 0.026; in experiment [2], -0.018; in [20], 0.044; in experiment [3], 0.047. Also, the log2 fold change in experiment [11] was -0.036; in experiment [4], 0.025; in experiment [12] it was 0.04; in experiment [13] it was -0.245; in experiment [14], -0.023; in experiment [15] it was 0.04. Further, the log2 fold change in [17] is 0.011; in experiment [5] it was -0.007; in [6], 0.189; in experiment [7], -0.036; in [19], -0.019.

Values taken from the supplement of paper PMC10849652.
